# Data taken from PubChem BioAssay (NCI).
# Compounds without any hit were thinned out: in the full panel of roughly 79,000, 15% have a hit. A number with no mark means an inactive call. Active and inactive are the calls of the source. Cut-off read from the data, not from the text of the source: active = growth inhibition above about 70%; inactive = the rest.
# How the values were obtained:
# [1] = NCI Yeast Anticancer Drug Screen. Data for the rad50 strain (AID 155);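 note: 0% = growth of vehicle-only cultures of the same strain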; conditions: S. cerevisiae rad50 strain growth inhibition; at 50.0 µM; active compounds read high
# How it was run: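 Yeast carrying a defined DNA repair defect were exposed to test compounds, and growth was compared with vehicle-treated controls to give percent inhibition.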
# [2] = NCI Yeast Anticancer Drug Screen. Data for the mec2-1 strain (AID 157); conditions: S. cerevisiae mec2-1 strain, at 50.0 µM, active compounds read high
# How it was run: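 Readout is yeast growth inhibition, normalised to vehicle-treated controls, in the mec2-1 strain exposed to compound.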
# [3] = NCI Yeast Anticancer Drug Screen. Data for the sgs1 mgt1 strain (AID 161);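 note: 0% = growth of cultures given vehicle only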; conditions: S. cerevisiae sgs1 mgt1 strain, at 50.0 µM, active compounds read high
# How it was run: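 This yeast growth screen uses a strain with defined DNA-repair lesions; compound-treated growth is compared with vehicle-treated growth.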
# [4] = NCI Yeast Anticancer Drug Screen. Data for the cln2 rad14 strain (AID 165);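 note: 0% = growth equal to vehicle treated cultures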; conditions: S. cerevisiae cln2 rad14 strain, at 50.0 µM, active compounds read high
# How it was run: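 Relative to vehicle controls, growth inhibition of compound-treated cln2 rad14 yeast was recorded.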
# [5] = NCI Yeast Anticancer Drug Screen. Data for the bub3 strain (AID 167); conditions: S. cerevisiae bub3 mutant strain, at 50.0 µM, active compounds read high
# How it was run: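 Compounds were applied to a genetically altered yeast strain carrying a cell-cycle control defect. Growth inhibition was scored against vehicle-treated controls.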
# [6] = NCI Yeast Anticancer Drug Screen. Data for the mlh1 rad18 strain (AID 175); conditions: S. cerevisiae mlh1 rad18 strain growth inhibition; at 50.0 µM; active compounds read high
# How it was run: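 Test agents were incubated with a yeast strain of defined genotype (DNA damage repair defect). Inhibition of growth was derived by comparison with vehicle-exposed cultures.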
Compound,growth inhibition [1],growth inhibition [2],growth inhibition [3],growth inhibition [4],growth inhibition [5],growth inhibition [6]
Cn1cnnc1Sc1c([N+](=O)[O-])ncn1C,-3.3%,-5.25%,-5%,22.5%,15.6%,-11.6%
CCC(CC)CC1CCCCC1=O (stereo unspecified),1.3%,-5.25%,-6.25%,3.75%,-20.6%,-7.65%
OCc1ccc2[n+](c1)CCC1c3ccccc3NC21 (stereo unspecified),-8.35%,-8.75%,-18.6%,-8.4%,-26.3%,-6.45%
N#CCCN(CCC#N)CCN(CCN(CCC#N)CCC#N)CCN(CCC#N)CCC#N,-8.1%,-0.25%,-6.4%,2.1%,-15.2%,-10.8%
CCOC(=O)C(=CN1CCCCCC1)C(=O)OCC,19.8%,13.2%,13.2%,6.1%,-0.25%,32.5%
Clc1ccc(NC2=NCCN=C(Nc3ccc(Cl)cc3)SS2)cc1,23.7%,14.2%,39.8%,17.4%,37.5%,20.7%
O=C1c2cc(Cl)ccc2NC(=NC2CCCC2)C2CSCN12 (stereo unspecified),7.8%,-13.2%,2.8%,-6.35%,-22.8%,16.6%
CCCC(=O)C(CC)C(=O)OCC (stereo unspecified),-8.7%,-1.35%,-3%,-9.8%,-0.25%,11.4%
Cc1cc2c(=O)n(-c3ccc(F)cc3)c(C)nc2c(C(=O)O)c1C,-11.3%,-8.75%,-0.6%,10%,-14.6%,9.55%
O=C1CC(=O)C(Br)=C1Br,99.5% (active),99.5% (active),99.5% (active),99.3% (active),99.4% (active),99.5% (active)
S=C1NCCOc2ccccc21,-8.65%,-13.1%,-2.5%,-8.05%,-10.9%,-4.55%
O=C1[C@H]2ON(c3ccccc3)C(c3ccc(Cl)cc3)[C@H]2C(=O)N1c1ccc(Cc2ccc(N3C(=O)[C@@H]4ON(c5ccccc5)C(c5ccc(Cl)cc5)[C@@H]4C3=O)cc2)cc1 (stereo partly specified),1.75%,8.6%,0.2%,26.4%,21.4%,7.6%
Oc1ccccc1-c1nc2ccccc2s1,-0.25%,-37%,7.85%,-2.7%,10.3%,-10.2%
COc1cnc(NS(=O)(=O)c2ccc(N)cc2)nc1,-12.2%,-9.8%,-9.45%,10.2%,-10%,-7.2%
COc1c(C)cc(Cc2ccc3c(c2)OCO3)cc1C,-7.8%,-12.9%,4.2%,-22%,-10.6%,-5.3%
CCc1c2cc(OC)c(OC)cc2cc2c3cc(OC)c(OC)cc3cc[n+]12 (tested in a mixture with another compound),-23.1%,-22.4%,-20.1%,-20.9%,-42%,-11.7%
Cc1nc2ccc(S(=O)(=O)Nc3ccc(Cl)cc3)cc2c(=O)n1NC(=O)CNc1ccc(Cl)cc1,33.3%,22.4%,42.2%,15.6%,19.9%,24.2%
CC#CCCC1CCCCNC1=O (stereo unspecified),0.8%,-16.9%,27.1%,12.1%,26.5%,3.7%
CCOC(=O)C1C(=O)CC(O)(c2ccccc2)C(C(=O)OCC)C1c1ccc(OC)cc1 (stereo unspecified),-17.9%,-13.2%,-6.65%,-31.1%,6.95%,-3.7%
CCCCC1CCC(=O)NC1=O (stereo unspecified),4.25%,29.6%,5.8%,5.2%,14.7%,1.9%
CN=C1NC(C)(C)C2CCC(C)(CC2)S1,8.35%,14.9%,-4.3%,-71.3%,2.85%,14.7%

Compound,growth inhibition [1],growth inhibition [2],growth inhibition [3],growth inhibition [4],growth inhibition [5],growth inhibition [6]
CC1CCC(CC(N)=O)C1(C)C (stereo unspecified),11.8%,-7.15%,2.75%,-22.2%,2.85%,0.35%
CC(C)CCCC(C)C1CCC2C3CC=C4CC(OC(=O)c5ccncc5)CCC4(C)C3CCC12C (stereo unspecified),3.2%,-12.1%,-10.2%,-28.4%,-0.4%,-23.6%
CCC(O)(CC)Cc1ccc(Cl)cc1,-1%,-9.55%,-0.4%,-12.2%,-12.4%,-6.65%
Fc1ccccc1C(Nc1nc2ccccc2s1)Nc1nc2ccccc2s1,13.4%,6.05%,-7.3%,-0.3%,-3.15%,1.35%
CCN(CC)n1c(N)nc2c1c(=O)n(C)c(=O)n2C,-9.05%,-6.65%,2.95%,-24.6%,9.65%,13.3%
COC(=O)Nc1ccc(NC(=O)c2cscn2)c(NC(=O)OC)n1,1.55%,2.7%,-2.3%,-4.05%,5.75%,-3.45%
O=C(c1ccc2c(c1)OCO2)C(O)c1ccc(Cl)cc1 (stereo unspecified),2.85%,3.9%,1.85%,-16.1%,-4.75%,5%
CC(=O)Oc1ncnc2c1cnn2C,-8.95%,-1.65%,-15.6%,-38.6%,2.15%,-3.3%
O=C(O)C1[N-]CCNC1C(=O)O.[O]=[V][OH] (stereo unspecified),-10.7%,-2.4%,-4.6%,-16.9%,-2.25%,-5.05%
O=C1NC2CCC(NC(=O)N1c1ccccc1)C1=C2C1,-28.6%,-8.85%,-5.7%,-0.8%,-3.4%,-32.1%
CNC(=O)c1c(-c2ccc(F)cc2)noc1C,-6.7%,-10.5%,25.4%,9.05%,17.4%,10.1%
CC1CC=CCC1C(=O)OC/C=C/COC(=O)C1CC=CCC1C (stereo unspecified),29.4%,-19.9%,8.65%,-9.9%,14.9%,-4.65%
O=C1CCC(=O)N2C(=O)CCC(=O)N12,-33.5%,-26.3%,-18.9%,-15.3%,0.45%,3.45%
O=C(O)/C=C\Sc1ccccc1C(=O)O,2.05%,-15.9%,-6.5%,-2.05%,-10.2%,23.1%
NC(=O)CNC(=O)c1ccc(N)cc1,16.8%,7.6%,11.2%,15.6%,1.25%,18.4%
CCNC(=O)OCc1cc(Cl)cc(Cl)c1OC(=O)NCC,99.5% (active),99.2% (active),99.7% (active),96.8% (active),98.5% (active),99.5% (active)
CC(=O)Nc1ccc2c(c1)Cc1cc(Cl)c(Cl)cc1-2,57.5%,-4.05%,31.7%,-17.1%,-3.7%,37.6%
C/C=C/Cc1ccccc1O,7.1%,-3.4%,-5.05%,-6.4%,-9.2%,-1.1%
CCCCCCCCCCCCCCCCCC(=O)OCC1OC(OC2(OC(=O)CCCCCCCCCCCCCCCCC)OC(COC(=O)CCCCCCCCCCCCCCCCC)C(OC(=O)CCCCCCCCCCCCCCCCC)C2OC(=O)CCCCCCCCCCCCCCCCC)C(OC(=O)CCCCCCCCCCCCCCCCC)C(OC(=O)CCCCCCCCCCCCCCCCC)C1OC(=O)CCCCCCCCCCCCCCCCC (stereo unspecified),17.2%,6%,25.4%,-2.75%,17.9%,23.8%
BrC1=C(c2ccccc2)C2CCCCC2C1(Br)c1ccccc1 (stereo unspecified),96.2% (active),97.1% (active),97.8% (active),96.9% (active),96.8% (active),98% (active)
